Assay in all cases: DAPPL (digital affinity profiling via proximity ligation, sequencing); 10 mM Tris-HCl pH 7.5, 50 mM NaCl, 1 mM DTT, 4% glycerol, room temperature, 30 min; GST-TFs on glutathione beads, 16-mer random dsDNA library, 0.1% formaldehyde crosslink after washing; high values mean tight binding
The target in one assay is T1, FEV (Homo sapiens, UniProt Q99581 1-238).
T1 sequence: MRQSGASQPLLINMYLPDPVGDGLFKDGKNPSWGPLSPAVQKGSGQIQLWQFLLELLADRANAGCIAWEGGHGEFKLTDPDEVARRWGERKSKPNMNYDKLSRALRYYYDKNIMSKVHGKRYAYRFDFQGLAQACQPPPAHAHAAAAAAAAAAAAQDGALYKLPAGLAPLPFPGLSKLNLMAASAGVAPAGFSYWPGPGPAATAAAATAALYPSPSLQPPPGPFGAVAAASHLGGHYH
The conditions noted are these: protein: recombinant; tags: N-terminal GST; dsDNA, one strand shown. The essentials: (§1)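 Binding signal is given per hexamer as its read frequency for a factor divided by its frequency in the tag-only sample. GST-fused human transcription factors were expressed in yeast, captured on glutathione beads, barcoded with DNA and pooled with that sample, then incubated with 200 nmole of a 16-mer random double-stranded DNA library in Tris/NaCl/DTT/glycerol buffer for 30 min at room temperature. The pools were then washed, crosslinked, proximity-ligated, amplified by PCR and sequenced on an Illumina NextSeq500.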

For the next assay, the target named is ETV5 (Homo sapiens, UniProt P41161 1-510). The conditions noted are these: protein: recombinant; tags: N-terminal GST; dsDNA, one strand shown. Summed up: as §1
Sequence of ETV5 (P41161 whole entry): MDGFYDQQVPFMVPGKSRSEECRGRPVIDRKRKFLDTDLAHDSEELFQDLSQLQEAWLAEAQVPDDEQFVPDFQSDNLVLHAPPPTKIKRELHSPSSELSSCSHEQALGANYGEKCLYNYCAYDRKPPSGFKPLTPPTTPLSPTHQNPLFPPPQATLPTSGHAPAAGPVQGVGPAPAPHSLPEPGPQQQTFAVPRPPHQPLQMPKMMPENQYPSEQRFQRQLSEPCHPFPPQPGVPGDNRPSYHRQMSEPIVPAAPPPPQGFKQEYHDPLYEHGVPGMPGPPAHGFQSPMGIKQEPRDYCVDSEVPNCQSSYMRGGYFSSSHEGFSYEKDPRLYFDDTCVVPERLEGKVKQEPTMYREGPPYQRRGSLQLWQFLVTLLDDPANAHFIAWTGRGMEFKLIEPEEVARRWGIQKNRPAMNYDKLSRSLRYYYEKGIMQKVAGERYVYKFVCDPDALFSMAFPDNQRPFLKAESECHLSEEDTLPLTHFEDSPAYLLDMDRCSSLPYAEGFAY
The target in another assay is HSF1 (Homo sapiens, UniProt Q00613 1-529). The conditions noted are these: protein: recombinant; tags: N-terminal GST; chain copies: 3; dsDNA, one strand shown. The essentials:
as §1

Another assay addresses T2, SPIC (Homo sapiens, UniProt Q8N5J4 1-248).
T2 sequence: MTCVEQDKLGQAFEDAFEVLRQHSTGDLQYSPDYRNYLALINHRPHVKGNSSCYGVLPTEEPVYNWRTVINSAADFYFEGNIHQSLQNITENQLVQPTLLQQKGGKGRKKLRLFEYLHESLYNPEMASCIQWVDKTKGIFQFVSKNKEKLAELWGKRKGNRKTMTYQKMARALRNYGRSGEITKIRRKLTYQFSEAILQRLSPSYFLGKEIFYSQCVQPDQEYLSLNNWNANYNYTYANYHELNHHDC
The conditions noted are these: protein: recombinant; tags: N-terminal GST; dsDNA, one strand shown. The essentials: as §1

Another assay concerns the target ELF4 (Homo sapiens, UniProt Q99607 1-663). Particulars: protein: recombinant; tags: N-terminal GST; dsDNA, one strand shown. Summed up: as §1
Another assay has as its target T3, ELK4 (Homo sapiens, UniProt P28324-2 1-405).
T3 sequence: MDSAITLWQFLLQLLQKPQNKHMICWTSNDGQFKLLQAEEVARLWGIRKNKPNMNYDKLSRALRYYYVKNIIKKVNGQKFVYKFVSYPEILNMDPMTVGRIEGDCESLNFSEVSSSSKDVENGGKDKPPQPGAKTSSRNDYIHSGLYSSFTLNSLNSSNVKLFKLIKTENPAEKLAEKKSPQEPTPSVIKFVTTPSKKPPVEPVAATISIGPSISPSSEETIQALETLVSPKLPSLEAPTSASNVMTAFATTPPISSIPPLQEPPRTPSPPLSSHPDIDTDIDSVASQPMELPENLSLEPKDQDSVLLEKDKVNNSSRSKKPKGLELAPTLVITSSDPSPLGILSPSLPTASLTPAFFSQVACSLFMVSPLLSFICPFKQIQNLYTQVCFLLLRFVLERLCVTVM
The conditions noted are these: protein: recombinant; tags: N-terminal GST; dsDNA, one strand shown. Summed up:
as §1

Another assay addresses T4, ETV2 (Homo sapiens, UniProt O00321 1-342).
T4 sequence: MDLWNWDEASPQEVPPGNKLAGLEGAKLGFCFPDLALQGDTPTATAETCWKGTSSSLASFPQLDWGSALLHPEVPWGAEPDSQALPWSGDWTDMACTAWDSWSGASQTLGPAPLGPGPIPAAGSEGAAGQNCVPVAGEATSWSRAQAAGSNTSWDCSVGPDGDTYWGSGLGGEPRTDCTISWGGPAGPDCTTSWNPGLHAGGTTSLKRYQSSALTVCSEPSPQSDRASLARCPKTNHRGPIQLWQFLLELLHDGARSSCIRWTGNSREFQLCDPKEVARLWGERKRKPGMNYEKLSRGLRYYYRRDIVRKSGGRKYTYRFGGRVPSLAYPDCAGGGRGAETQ
Particulars: protein: recombinant; tags: N-terminal GST; dsDNA, one strand shown. Summed up: as §1

Another assay addresses T5, ELF3 (Homo sapiens, UniProt P78545 1-371).
T5 sequence: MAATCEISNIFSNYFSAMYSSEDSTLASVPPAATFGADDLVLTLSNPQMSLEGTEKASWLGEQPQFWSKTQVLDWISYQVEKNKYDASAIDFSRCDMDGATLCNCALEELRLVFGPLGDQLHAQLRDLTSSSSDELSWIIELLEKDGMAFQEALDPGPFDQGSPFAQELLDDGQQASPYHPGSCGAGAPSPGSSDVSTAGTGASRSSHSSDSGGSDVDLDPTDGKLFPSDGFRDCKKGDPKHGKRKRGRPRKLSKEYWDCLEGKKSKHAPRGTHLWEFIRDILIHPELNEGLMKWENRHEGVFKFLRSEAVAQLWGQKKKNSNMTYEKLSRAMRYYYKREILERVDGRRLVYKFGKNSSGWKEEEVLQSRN
The conditions noted are these: protein: recombinant; tags: N-terminal GST; dsDNA, one strand shown. The essentials: as §1

The next assay has as its target CRX (Homo sapiens, UniProt O43186 1-299). Particulars: protein: recombinant; tags: N-terminal GST; dsDNA, one strand shown. The essentials: as §1
A further assay has as its target ETV1 (Homo sapiens, UniProt P50549 1-477). Particulars: protein: recombinant; tags: N-terminal GST; dsDNA, one strand shown. Summed up:
as §1

In a further assay the target is T6, ERF (Homo sapiens, UniProt P50548 1-548).
T6 sequence: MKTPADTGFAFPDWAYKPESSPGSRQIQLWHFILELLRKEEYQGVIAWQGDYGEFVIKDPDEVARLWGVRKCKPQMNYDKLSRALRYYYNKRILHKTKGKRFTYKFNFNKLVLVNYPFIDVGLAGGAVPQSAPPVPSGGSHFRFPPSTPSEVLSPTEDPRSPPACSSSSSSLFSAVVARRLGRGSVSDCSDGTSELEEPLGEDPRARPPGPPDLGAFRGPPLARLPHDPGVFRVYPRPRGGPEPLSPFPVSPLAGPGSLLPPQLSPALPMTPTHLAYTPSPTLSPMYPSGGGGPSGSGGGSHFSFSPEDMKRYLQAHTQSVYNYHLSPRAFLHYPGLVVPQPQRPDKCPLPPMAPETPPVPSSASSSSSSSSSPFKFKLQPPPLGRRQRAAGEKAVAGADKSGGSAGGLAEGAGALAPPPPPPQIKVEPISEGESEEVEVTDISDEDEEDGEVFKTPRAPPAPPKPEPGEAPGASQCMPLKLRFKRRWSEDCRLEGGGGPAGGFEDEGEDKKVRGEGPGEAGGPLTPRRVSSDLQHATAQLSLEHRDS
The conditions noted are these: protein: recombinant; tags: N-terminal GST; dsDNA, one strand shown. The essentials: as §1

A further assay concerns the target T7, ETV3L (Homo sapiens, UniProt Q6ZN32 1-361).
T7 sequence: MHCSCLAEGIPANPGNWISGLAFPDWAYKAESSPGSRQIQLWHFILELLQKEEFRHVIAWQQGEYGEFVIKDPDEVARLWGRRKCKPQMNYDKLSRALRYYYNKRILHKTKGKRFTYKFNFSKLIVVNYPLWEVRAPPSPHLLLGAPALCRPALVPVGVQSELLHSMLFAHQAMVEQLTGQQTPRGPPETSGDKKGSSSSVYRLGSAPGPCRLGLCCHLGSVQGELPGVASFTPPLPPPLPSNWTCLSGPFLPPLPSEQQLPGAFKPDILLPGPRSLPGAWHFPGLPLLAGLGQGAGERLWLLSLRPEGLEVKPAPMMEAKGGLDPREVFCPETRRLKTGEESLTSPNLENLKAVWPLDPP
The conditions noted are these: protein: recombinant; tags: N-terminal GST; dsDNA, one strand shown. The essentials: as §1

The target of a further assay is T8, ETS2 (Homo sapiens, UniProt P15036 1-469).
T8 sequence: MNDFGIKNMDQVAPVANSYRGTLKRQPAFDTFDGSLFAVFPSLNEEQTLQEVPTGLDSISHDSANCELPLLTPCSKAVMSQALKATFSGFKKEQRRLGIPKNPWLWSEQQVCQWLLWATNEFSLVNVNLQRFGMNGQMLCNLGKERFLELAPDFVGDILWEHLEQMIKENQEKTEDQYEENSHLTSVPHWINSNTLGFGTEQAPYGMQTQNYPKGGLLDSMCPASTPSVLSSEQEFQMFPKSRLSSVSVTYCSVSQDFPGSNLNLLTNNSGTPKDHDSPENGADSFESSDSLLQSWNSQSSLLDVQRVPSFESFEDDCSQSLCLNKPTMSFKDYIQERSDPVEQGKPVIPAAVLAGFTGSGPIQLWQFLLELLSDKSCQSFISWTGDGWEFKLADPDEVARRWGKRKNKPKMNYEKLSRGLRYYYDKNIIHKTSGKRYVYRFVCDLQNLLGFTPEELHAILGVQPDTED
Particulars: protein: recombinant; tags: N-terminal GST; dsDNA, one strand shown. The essentials:
as §1

In the next assay the target is T9, SPDEF (Homo sapiens, UniProt O95238 1-335).
T9 sequence: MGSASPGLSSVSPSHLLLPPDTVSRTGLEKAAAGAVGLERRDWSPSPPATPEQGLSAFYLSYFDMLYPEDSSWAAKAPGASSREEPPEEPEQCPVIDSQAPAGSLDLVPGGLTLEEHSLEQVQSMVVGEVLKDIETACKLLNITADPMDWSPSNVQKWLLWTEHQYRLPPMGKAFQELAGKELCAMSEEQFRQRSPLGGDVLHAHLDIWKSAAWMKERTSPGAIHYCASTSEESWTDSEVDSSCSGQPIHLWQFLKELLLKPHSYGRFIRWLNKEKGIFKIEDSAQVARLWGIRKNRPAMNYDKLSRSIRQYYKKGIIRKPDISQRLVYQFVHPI
The conditions noted are these: protein: recombinant; tags: N-terminal GST; dsDNA, one strand shown. Summed up:
as §1

The target in the next assay is T10, ETV7 (Homo sapiens, UniProt Q9Y603 1-341).
T10 sequence: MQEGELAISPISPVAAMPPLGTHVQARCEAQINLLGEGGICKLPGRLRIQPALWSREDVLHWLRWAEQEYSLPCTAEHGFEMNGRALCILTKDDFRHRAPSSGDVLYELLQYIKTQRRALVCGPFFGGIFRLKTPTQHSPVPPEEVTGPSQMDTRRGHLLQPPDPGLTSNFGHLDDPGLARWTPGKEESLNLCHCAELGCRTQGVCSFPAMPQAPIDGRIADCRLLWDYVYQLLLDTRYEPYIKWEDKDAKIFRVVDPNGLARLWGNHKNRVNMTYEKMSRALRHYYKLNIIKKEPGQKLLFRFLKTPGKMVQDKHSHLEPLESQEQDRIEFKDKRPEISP
Particulars: protein: recombinant; tags: N-terminal GST; dsDNA, one strand shown. Summed up: as §1

A further assay concerns the target T11, ELF5 (Homo sapiens, UniProt Q9UKW6-2 1-255).
T11 sequence: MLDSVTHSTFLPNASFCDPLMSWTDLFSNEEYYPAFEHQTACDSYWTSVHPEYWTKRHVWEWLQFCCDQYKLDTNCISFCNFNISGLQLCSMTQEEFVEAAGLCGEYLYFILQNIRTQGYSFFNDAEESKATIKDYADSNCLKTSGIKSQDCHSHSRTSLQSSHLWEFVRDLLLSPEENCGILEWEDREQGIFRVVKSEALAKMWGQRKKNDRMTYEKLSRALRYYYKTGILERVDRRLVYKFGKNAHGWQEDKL
Particulars: protein: recombinant; tags: N-terminal GST; dsDNA, one strand shown. Summed up:
as §1

A further assay concerns the target T12, ETV3 (Homo sapiens, UniProt P41162-2 1-143).
T12 sequence: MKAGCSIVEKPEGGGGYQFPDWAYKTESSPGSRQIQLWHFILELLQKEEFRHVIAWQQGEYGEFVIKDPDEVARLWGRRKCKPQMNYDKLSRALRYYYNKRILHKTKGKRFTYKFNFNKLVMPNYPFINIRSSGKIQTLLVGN
Particulars: protein: recombinant; tags: N-terminal GST; dsDNA, one strand shown. Summed up:
as §1

A further assay has as its target ETV6 (Homo sapiens, UniProt P41212 1-452). Particulars: protein: recombinant; tags: N-terminal GST; dsDNA, one strand shown. Summed up:
as §1

Sequence of ETV6 (P41212 whole entry): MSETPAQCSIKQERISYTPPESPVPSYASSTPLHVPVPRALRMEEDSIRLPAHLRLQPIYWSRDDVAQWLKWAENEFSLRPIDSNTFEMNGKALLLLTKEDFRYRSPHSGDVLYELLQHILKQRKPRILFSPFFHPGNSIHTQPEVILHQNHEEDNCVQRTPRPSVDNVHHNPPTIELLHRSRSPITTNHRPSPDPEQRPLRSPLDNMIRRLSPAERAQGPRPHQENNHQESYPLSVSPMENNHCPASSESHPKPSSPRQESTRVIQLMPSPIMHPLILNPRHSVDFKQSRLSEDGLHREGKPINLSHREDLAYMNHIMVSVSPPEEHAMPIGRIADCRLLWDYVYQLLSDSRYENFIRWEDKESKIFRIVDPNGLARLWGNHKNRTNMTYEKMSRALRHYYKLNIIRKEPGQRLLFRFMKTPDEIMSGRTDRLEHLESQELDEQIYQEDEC
Sequence of CRX (O43186 whole entry): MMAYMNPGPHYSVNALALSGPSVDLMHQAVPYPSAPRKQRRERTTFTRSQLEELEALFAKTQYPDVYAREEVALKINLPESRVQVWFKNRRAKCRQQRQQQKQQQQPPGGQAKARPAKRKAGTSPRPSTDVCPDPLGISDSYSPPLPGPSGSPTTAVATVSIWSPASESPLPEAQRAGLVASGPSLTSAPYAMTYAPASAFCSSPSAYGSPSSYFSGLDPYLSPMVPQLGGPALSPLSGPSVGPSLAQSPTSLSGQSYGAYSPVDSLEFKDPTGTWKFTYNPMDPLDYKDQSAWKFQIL
Sequence of ETV1 (P50549 whole entry): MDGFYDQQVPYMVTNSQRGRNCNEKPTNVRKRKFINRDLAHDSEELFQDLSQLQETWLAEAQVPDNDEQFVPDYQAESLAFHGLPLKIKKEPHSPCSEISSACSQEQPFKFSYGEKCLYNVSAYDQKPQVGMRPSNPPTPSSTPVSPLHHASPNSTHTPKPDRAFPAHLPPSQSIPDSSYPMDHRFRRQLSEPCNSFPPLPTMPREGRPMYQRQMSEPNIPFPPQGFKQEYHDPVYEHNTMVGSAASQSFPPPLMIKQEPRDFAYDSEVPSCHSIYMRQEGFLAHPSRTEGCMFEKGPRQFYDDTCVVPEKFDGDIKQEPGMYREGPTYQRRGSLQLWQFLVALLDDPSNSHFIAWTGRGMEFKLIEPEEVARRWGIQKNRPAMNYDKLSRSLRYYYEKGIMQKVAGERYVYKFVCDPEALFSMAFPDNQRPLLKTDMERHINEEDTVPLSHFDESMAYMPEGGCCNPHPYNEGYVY
Sequence of ELF4 (Q99607 whole entry): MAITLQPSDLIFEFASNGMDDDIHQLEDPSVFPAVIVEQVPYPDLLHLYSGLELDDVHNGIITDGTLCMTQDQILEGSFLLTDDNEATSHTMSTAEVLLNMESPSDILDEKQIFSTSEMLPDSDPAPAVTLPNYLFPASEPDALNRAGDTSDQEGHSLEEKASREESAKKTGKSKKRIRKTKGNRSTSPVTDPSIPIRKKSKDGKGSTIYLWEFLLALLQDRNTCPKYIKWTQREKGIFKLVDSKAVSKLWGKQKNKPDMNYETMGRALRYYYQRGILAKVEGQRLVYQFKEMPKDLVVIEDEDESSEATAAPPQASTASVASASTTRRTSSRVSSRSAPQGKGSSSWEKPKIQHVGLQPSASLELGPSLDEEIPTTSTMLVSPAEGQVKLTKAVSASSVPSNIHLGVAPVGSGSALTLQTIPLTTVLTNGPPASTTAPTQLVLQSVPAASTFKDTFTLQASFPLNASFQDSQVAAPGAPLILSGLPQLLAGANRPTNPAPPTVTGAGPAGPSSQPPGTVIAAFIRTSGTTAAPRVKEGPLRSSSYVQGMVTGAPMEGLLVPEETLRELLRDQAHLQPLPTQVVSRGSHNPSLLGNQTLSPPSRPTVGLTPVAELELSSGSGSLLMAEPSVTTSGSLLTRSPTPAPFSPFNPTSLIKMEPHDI
Sequence of HSF1 (Q00613 whole entry): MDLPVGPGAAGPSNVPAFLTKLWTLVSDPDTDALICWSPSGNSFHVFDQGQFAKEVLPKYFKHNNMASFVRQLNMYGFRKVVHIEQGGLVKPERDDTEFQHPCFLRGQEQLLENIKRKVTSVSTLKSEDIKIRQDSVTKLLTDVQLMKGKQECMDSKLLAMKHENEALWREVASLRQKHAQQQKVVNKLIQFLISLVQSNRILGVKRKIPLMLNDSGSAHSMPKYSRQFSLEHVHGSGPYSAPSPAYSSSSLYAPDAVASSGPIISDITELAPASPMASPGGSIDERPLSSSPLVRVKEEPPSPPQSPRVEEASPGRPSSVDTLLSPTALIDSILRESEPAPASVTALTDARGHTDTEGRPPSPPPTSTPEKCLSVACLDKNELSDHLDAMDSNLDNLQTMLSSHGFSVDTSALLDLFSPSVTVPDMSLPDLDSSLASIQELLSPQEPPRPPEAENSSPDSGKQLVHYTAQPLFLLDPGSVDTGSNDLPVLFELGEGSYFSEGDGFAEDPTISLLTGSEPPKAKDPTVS

ATGCTA: the binding signal is 1.32 fold enrichment (6-mer frequency, TF over GST control) with FEV; 1.33 fold enrichment (6-mer frequency, TF over GST control) in the assay with ETV5; 1.46 fold enrichment (6-mer frequency, TF over GST control) with HSF1; 1.23 fold enrichment (6-mer frequency, TF over GST control) with SPIC; 1.3 fold enrichment (6-mer frequency, TF over GST control) in the assay with ELF4; 1.32 fold enrichment (6-mer frequency, TF over GST control) with ELK4. For the same sequence, the binding signal was 1.43 fold enrichment (6-mer frequency, TF over GST control) with ETV2; 1.29 fold enrichment (6-mer frequency, TF over GST control) with ELF3; 1.45 fold enrichment (6-mer frequency, TF over GST control) with CRX; 1.31 fold enrichment (6-mer frequency, TF over GST control) with ETV1; 1.26 fold enrichment (6-mer frequency, TF over GST control) with ERF; 1.37 fold enrichment (6-mer frequency, TF over GST control) with ETV3L. Moreover, the binding signal in the assay with ETS2 is 1.25 fold enrichment (6-mer frequency, TF over GST control); with SPDEF, 1.23 fold enrichment (6-mer frequency, TF over GST control); with ETV7, 1.3 fold enrichment (6-mer frequency, TF over GST control); in the assay with ELF5 it was 1.28 fold enrichment (6-mer frequency, TF over GST control); with ETV3 it was 1.28 fold enrichment (6-mer frequency, TF over GST control); with ETV6, 1.27 fold enrichment (6-mer frequency, TF over GST control).

The values above are taken from publication PMC7862700, “An all-to-all approach to the identification of sequence-specific readers for epigenetic DNA modifications on cytosine”.
